Screening results (PubChem)
In the library only some 2.2% were active in any assay of this set; here they are far more common.
A549 tox-1 = Nrf2 qHTS screen for inhibitors: counterscreen for cytotoxicity | A549 ARE-Fluc cells, CellTiter-Fluor viability, 18-24 h | Potency, µM (series often up to 46 µM), without a hit: top-dose activity change, negative = cytotoxicity, usual class: inhibitors | 390,000 compounds, 0.16% hits | AID 504648, 2011; further: potency means the concentration at half of the fitted maximal effect; on the % scale 0 is the no-effect control and ±100 the full control effect
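A549 ARE_Fluc cells in 5% FBS OPTI-MEM were exposed to compounds in concentration-response for 18-24 h at 37 deg C. Viability was read by CellTiter-Fluor fluorescence (Ex 405/Em 525) after 30 min, before the luciferase read.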
Nrf2 activator = qHTS of Nrf2 Activators | AREc32 ARE-luciferase reporter (MCF7-derived line), luminescence, 24 h | Potency, µM (titrated, usually from 46.1 µM), for inactives: at the highest dose activation, usual class: activators | 410,000 compounds, 0.31% hits | AID 624171, 2012; further: potency means the concentration at half of the fitted maximal effect; % of control where 0% means no effect; nearly all actives have a fitted effect of over 65% in size
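For detection, Steady-Glo was added and plates sat 30 min at RT; before that, AREc32_Fluc cells grown overnight in OPTI-MEM/5% FBS had been treated with 23 nL compound for 24 hr at 37 deg C.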
miR-21 reporter = qHTS Assay for Modulators of miRNAs and/orActivators of miR-21; Potency, µM (series often up to 38.3 µM), inactives show at the top dose activity change, positive = activation, usual class: activators; HeLa miR-21 FLuc reporter, luciferase, 48 h; 340,000 tested, under 10 active;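 further: % of control where 0% means no effect; miR-21 action dims this reporter so a rising signal means less miR-21 action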
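HeLa cells endogenously expressing miR-21, stably carrying CMV-driven firefly luciferase with a downstream miR-21 binding site, 2000 cells/well. Titrations up to approximately 40 uM, 48 hours; luciferase luminescence read.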
Nrf2 block = Nrf2 qHTS screen for inhibitors. Potency, µM (highest dose often 46 µM), without a hit: at the top dose activity change, negative = inhibition, hits mostly inhibitors. 360,000 compounds, 2.1% hits. A549 ARE-Fluc reporter, luciferase luminescence, 18-24 h; further: potency means the concentration at half of the fitted maximal effect; on the % scale 0 is the no-effect control and ±100 the full control effect; nearly all actives have a fitted effect of over 60% in size
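A549 ARE_Fluc cells (5000/well, 5% FBS OPTI-MEM) pre-incubated 2 h, then treated with compounds 18-24 h at 37C/5% CO2 in concentration-response. CellTiter-Fluor viability read first; BugLite luciferase luminescence after 15 min at room temperature gives Nrf2 activity.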
B2AR arrestin = qHTS assay of beta-arrestin-biased ligands of beta2-adrenergic receptor; beta-arrestin recruitment to beta2AR, cell-based reporter; Potency, µM (doses to about 46.1 µM), for inactives: at the highest dose activation, actives largely listed as activators; 330,000 compounds, 0.02% hits;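 further: potency means the concentration at half of the fitted maximal effect; 0% = DMSO controls and full agonism = EC100 isoproterenol or metaproterenol; nearly all actives have a fitted effect of over 65% in size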
FLuc counter 3 = Nrf2 qHTS screen for inhibitors: Purified Fluc Biochemical Counterscreen for Hit Validation | shares compounds with Nrf2 block | purified firefly luciferase, luminescence inhibition | Potency, µM (series often up to 57.5 µM), for the others: at the top dose activity change, negative = inhibition, usual class: inhibitors | 1,400 compounds, 4% hits; further: potency means the concentration at half of the fitted maximal effect; on the % scale 0 is the no-effect control and ±100 the full control effect; nearly all actives have a fitted effect of over 65% in size
Target sequence (P08659 whole entry, looked up): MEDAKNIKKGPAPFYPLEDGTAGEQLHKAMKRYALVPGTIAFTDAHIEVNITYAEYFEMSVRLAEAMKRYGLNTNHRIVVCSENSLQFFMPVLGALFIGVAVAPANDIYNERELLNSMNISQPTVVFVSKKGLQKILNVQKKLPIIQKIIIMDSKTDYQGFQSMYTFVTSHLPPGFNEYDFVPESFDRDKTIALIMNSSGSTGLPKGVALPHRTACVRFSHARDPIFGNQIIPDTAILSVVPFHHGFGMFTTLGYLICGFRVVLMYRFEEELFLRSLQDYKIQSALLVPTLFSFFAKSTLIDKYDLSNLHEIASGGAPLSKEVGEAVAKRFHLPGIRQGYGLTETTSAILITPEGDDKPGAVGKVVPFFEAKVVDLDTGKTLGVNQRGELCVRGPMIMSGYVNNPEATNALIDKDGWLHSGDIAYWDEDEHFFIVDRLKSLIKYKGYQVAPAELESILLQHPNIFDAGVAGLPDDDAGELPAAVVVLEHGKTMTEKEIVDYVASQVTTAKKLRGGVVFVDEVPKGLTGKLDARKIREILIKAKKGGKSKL
A549 tox-2 = Nrf2 qHTS screen for inhibitors: A549 ARE-Fluc Cytotoxicity Counterscreen for Hit Validation; shares compounds with Nrf2 block; A549 ARE-Fluc cells, cytotoxicity counterscreen; Potency, µM (top dose mostly 46.1 µM), without a hit: top-dose activity change, negative = cytotoxicity, actives largely listed as inhibitors; 1,400 compounds, 2% hits;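 further: potency means the concentration at half of the fitted maximal effect; cells exposed to compounds for 18 to 24 hours; on the % scale 0 is the no-effect control and ±100 the full control effect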
ARE-Fluc inh = Nrf2 qHTS screen for inhibitors: Nrf2 A549 ARE-Fluc Confirmation Assay for Hit Validation; shares compounds with Nrf2 block; A549 ARE-firefly luciferase reporter, luminescence; Potency, µM (titrated, usually from 46.1 µM), inactives show at the top dose activity change, negative = inhibition, usual class: inhibitors; 1,400 compounds, 74% hits; AID 720524, 2013; further: potency means the concentration at half of the fitted maximal effect; on the % scale 0 is the no-effect control and ±100 the full control effect; nearly all actives have a fitted effect of over 65% in size
Active calls of the source: *; ? = inconclusive; . = not tested or not shown; [ ] = another dose, or the depositor's remark. The call rests on the fitted dose curve; in most records, active means well fitted curve in the direction sought with a large enough effect; inconclusive means small, poorly fitted or top-dose-only effect, or another doubt; inactive means no such curve, though single readings can be large; an effect the other way counts as inactive or inconclusive.

SMILES	A549 tox-1	Nrf2 activator	miR-21 reporter	Nrf2 block	B2AR arrestin	FLuc counter 3	A549 tox-2	ARE-Fluc inh
O=[S+]([O-])(c1c(F)cccc1F)N1CCN([S+](=O)([O-])c2cccc3nonc23)CC1	-2%	.	.	14%	.	.	.	.
Cn1c2cc(S(C)=O)sc2c2cnn(Cc3ccccc3F)c(=O)c21 (centres undefined)	11%	.	.	-14%	.	.	.	.
O=C(c1cc2c(Cl)nc3ccccc3c2s1)N1CCCCC1	-4%	6%	-47%	7%	.	.	.	.
CN(C)CCCN(C(=O)c1ccc(S(=O)(=O)N2CCc3ccccc3C2)cc1)c1nc2ccc(F)cc2s1	?	3%	?	?	13%	.	.	.
CCc1nn2c(-c3ccccc3OC)ccnc2c1-c1ccccc1	11%	6%	1%	?	.	.	.	.
Cc1ccc(C(=O)Nc2sc3c(c2C(=O)O)CCC(C)C3)o1 (centres undefined)	-22%	5%	.	5.8µM*	-1%	2.4µM*	-27%	5.2µM*
Fc1ccc(/C=C/c2ccc3ccccc3n2)cc1	.	.	.	.	.	-25%	?	7.3µM*
C[n+]1c2n(c3ccccc31)N=C(c1ccccc1)CS2	?	8.9µM*	?	3.7µM*	0%	0%	-9%	.
Cc1ccc(C)c(NC(=O)C2CCCN2S(=O)(=O)c2ccc3c(c2)CCCC(=O)N3)c1 (centres undefined)	15%	5%	6%	?	.	.	.	.
Cc1cccc(-n2ncc3c2CCCC3NC(=O)C2(C(N)=O)CC2)c1C (centres undefined)	-8%	-1%	18%	2.3µM*	0%	-2%	-5%	3.7µM*
COc1cccc(CNC(=O)c2ccc(CNS(=O)(=O)c3ccc(C)cc3)cc2)c1	6%	0%	4%	.	.	.	.	.
COc1ccc(/C=C/c2ccc3ccccc3[n+]2C)cc1OC	-20%	11%	-26%	-29%	0%	.	.	.
COc1ccc2cc3c(N)nn(C(=O)c4cccc(F)c4)c3nc2c1	4%	1%	7%	?	-1%	.	.	.
CCOc1ccc(-c2cc(-c3nc(-c4ccc(C)cc4)no3)[nH]n2)cc1	3%	1%	-12%	1%	.	.	.	.
Cc1cc(C)c(CN2CCN(C(=O)Cn3cnc4c(OCc5ccccc5)ncnc43)CC2)c(C)c1	-14%	1%	.	3.7µM*	4%	2%	-11%	6.5µM*
COc1cc(Cl)c(C)cc1NC(=O)Cn1cnc2sc(C)c(S(=O)(=O)N3CCCCC3)c2c1=O	-15%	6%	?	14%[9.27 µM]	.	.	.	.
Cc1ccc(S(=O)(=O)NCc2ccc(C(=O)N3CCN(c4ccc([N+](=O)[O-])cc4)CC3)cc2)cc1	?	9%	25%	5.2µM*	-1%	-1%	-21%	5.8µM*
NS(=O)(=O)c1ccc(S(=O)(=O)N2CCN(c3nc(-c4cccs4)nc4ccccc34)CC2)cc1	2%	.	.	?	.	.	.	.
O=c1c2c(nc3c(-c4ccc(Cl)cc4)c[nH]n13)CCCC2	-12%	-1%	28%	7.9µM*	0%	-16%	-16%	6.5µM*
Cc1ccc(NS(=O)(=O)c2cc3c(cc2-c2ccsc2)NC(=O)CO3)cc1C	3%	.	.	10%	.	.	.	.
Clc1ccc(/C=C/c2ccncc2)cc1Cl	.	.	.	.	.	0%	-39%	?
CCn1c(COc2cccc(C)c2C)nnc1SCC(=O)N1CCN(c2ccc(OC)cc2)CC1	-6%	0%	2%	9.2µM*	0%	-1%	-15%	8.2µM*
O=C(Nc1ccc(F)cc1F)N1CCCN(c2ccc(C(F)(F)F)cn2)CC1	-18%	0%	28%	6.5µM*	-1%	2%	-5%	8.2µM*
CC[N+](C)(CC)CCOC(=O)C(O)(c1ccccc1)C1CCCCC1 (centres undefined)	-4%	-1%	-5%	7.3µM*	-3%	-1%	9.2µM*	?
Cc1cccc(-c2ccc3ncnc(N(C)Cc4ccco4)c3c2)c1	.	.	.	.	0%	.	.	.
SMILES	A549 tox-1	Nrf2 activator	miR-21 reporter	Nrf2 block	B2AR arrestin	FLuc counter 3	A549 tox-2	ARE-Fluc inh
COc1cc([N+](=O)[O-])cc(/C=N/NC(=O)c2ccc(NC(=O)c3ccc(C)cc3)cc2)c1O	?	0%	15%	4.6µM*	-1%	-16%	?	6.5µM*
COc1cc(CN(C(=O)COc2ccccc2Cl)c2ccccn2)cc(OC)c1OC	12%	4%	-7%	1%	.	.	.	.
Cc1ccc(-n2c(-c3ccccc3)c[n+]3c2CCC3)cc1	?	0%	28%	5.8µM*	0%	0%	-6%	6.5µM*
Cc1cccc(C(=O)Nc2nc(-c3nnn(-c4cc(C)ccc4C)c3C)ns2)c1	-14%	0%	?	9.2µM*	.	-15%	-14%	7.3µM*
CC1=C(C(=O)OCc2ccc3c(c2)OCO3)C(c2ccc(F)cc2)NC(=O)N1 (centres undefined)	-21%	1%	?	4.1µM*	0%	1%	-11%	8.2µM*
Cc1cccc(N2CCN(C(=O)C3CCC(CNS(=O)(=O)c4cccs4)CC3)CC2)c1C (centres undefined)	-20%	3%	?	6.5µM*	-1%	0%	-17%	8.2µM*
Fc1ccccc1N1CCN(c2ncnc3onc(-c4cccc(Cl)c4)c23)CC1	-3%	-1%	12%	?	.	.	.	.
c1c[nH]c(CNc2ncnc3ccc(-c4ccc5c(c4)OCO5)cc23)n1	8%	.	.	6%	.	.	.	.
O=C(Nc1ccc(F)cc1F)N1CCN(c2ncccn2)CC1	2%	-1%	-7%	0%	0%	.	.	.
CC(C)COc1ccccc1C1CC(=O)Nc2cc3c(cc21)OCO3 (centres undefined)	-17%	0%	?	8.2µM*	.	-20%	?	23µM*
CCn1ccc2cc(S(=O)(=O)N3CCC(C(=O)NCCc4ccccc4Cl)CC3)ccc21	-1%	0%	-1%	.	.	.	.	.
